FAS-TE inh: inhibitors of human fatty acid synthase thioesterase domain. P49327. recombinant FAS-TE, OMFH fluorogenic substrate, fluorescence endpoint. inhibition, % at 15 µM. hit rate 0.67% among 360,000. AID 602261;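 active = compounds whose normalised, plate-corrected inhibition of enzyme fluorescence in the single-dose primary screen is 50% or more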;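 note: 0% = DMSO with enzyme and 100% = substrate without enzyme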
FXN GAA850 act: activators of GAA850 frataxin (FXN) promoter; AID 540364; hit rate 0.56% among 360,000; activation, % at 6 µM; HEK293 lucGAA850 FXN promoter luciferase reporter, 24 h; percent of 10 µM SAHA response;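 active = activation above the average of all compounds screened plus 3 SD, cutoff fixed separately per campaign, cut at about 7.5% in these data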;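 note: 0% = DMSO wells and 100% = 10 µM SAHA wells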
SMARCA2 activ: increases SMARCA2 function in MMTV reporter cells; hit rate 1% among 370,000; MG213 cells, MMTV-luciferase reporter, dexamethasone, overnight; activation, % at 9.1 µM; in the data active = activation above about 7.8%;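 note: 0% = vehicle wells and 100% = reference activator wells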
KLK7 zymogen act: activators of human kallikrein-7 zymogen; P49862; purified proKLK7, EDANS-DABCYL substrate fluorescence; 100% is mature enzyme control, 0% vehicle; activation, % at 7 µM; hit rate 0.9% among 370,000; AID 652039;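 active = activation above the mean of all tested compounds plus 3 SD, computed per campaign excluding outliers beyond control limits, cut at about 13% in these data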
Target sequence (P49862 whole entry, looked up): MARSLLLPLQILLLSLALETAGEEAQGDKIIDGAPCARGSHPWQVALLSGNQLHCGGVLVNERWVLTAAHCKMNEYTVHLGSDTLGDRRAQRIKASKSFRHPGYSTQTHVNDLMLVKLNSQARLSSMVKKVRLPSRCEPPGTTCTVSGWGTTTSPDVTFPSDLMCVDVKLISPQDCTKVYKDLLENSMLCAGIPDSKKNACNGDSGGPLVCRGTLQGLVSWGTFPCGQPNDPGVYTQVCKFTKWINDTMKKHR
FAS-TE inh conf: FAS thioesterase (human) inhibition, confirmation; shares compounds with FAS-TE inh; hit rate 45% among 2,300; inhibition, % at 15 µM; recombinant FAS-TE, OMFH fluorogenic substrate, fluorescence;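 active = compounds inhibiting the enzyme by at least 50% at 15 µM in any one of the replicates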;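 note: 0% = enzyme with DMSO only and 100% = wells lacking enzyme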
Numbers without * were called inactive. Compounds with a hit are over-represented: about 2.9% of the library has one in this group of screens.

Results for O=C(CSc1nc2ccccc2c(=O)n1-c1ccc(F)c(Cl)c1)Nc1ccc2c(c1)CCC2 ?
FAS-TE inh: 61*; FXN GAA850 act: 0; SMARCA2 activ: 2; KLK7 zymogen act: 1; FAS-TE inh conf: 15

How did Cc1ccc(NC(=O)c2nc[nH]c2C(=O)NCCN(CCNC(=O)c2[nH]cnc2C(=O)Nc2ccc(C)cc2)CCNC(=O)c2[nH]cnc2C(=O)Nc2ccc(C)cc2)cc1 do in these assays?
FAS-TE inh: 54*; FXN GAA850 act: 0; SMARCA2 activ: 2; KLK7 zymogen act: 0; FAS-TE inh conf: 18

Results for C=CCn1c(=N)c(S(=O)(=O)c2ccc(C)c(C)c2)cc2c(=O)n3ccccc3nc21 ?
FAS-TE inh: 54*; FXN GAA850 act: -1; SMARCA2 activ: 0; KLK7 zymogen act: -1; FAS-TE inh conf: -14

What do the screens show for `Cc1cccc(NC(=S)/N=C(\N)Nc2nc(C)c3ccccc3n2)c1`?
FAS-TE inh: 59*; FXN GAA850 act: -1; SMARCA2 activ: 0; KLK7 zymogen act: -2; FAS-TE inh conf: 20

Results for CCc1ccc(-c2c(C)sc(NC(C)=O)c2C(N)=O)cc1 ?
FAS-TE inh: 2; FXN GAA850 act: 2; SMARCA2 activ: -3; KLK7 zymogen act: 0

What do the screens show for `NS(=O)(=O)c1ccc(CCNC(=O)CNCCc2ccc(C(F)(F)F)cc2)cc1`?
FAS-TE inh: -7; FXN GAA850 act: 1; SMARCA2 activ: -3; KLK7 zymogen act: 0

How did CCCNC(=O)c1ccc(N2CCC3(CC2)CC(c2cccc(Br)c2)=NO3)c(NC(=O)c2c(Cl)cccc2Cl)c1 do in these assays?
FAS-TE inh: 54*; FXN GAA850 act: -1; SMARCA2 activ: -1; KLK7 zymogen act: 0; FAS-TE inh conf: 16

What do the screens show for `CCN(CC)CCNS(=O)(=O)c1ccc(Cl)cc1`?
FAS-TE inh: -6; FXN GAA850 act: -2; SMARCA2 activ: -4; KLK7 zymogen act: 1

Results for CC(C)(C)C(=O)N1CCN(c2ccc([N+](=O)[O-])c(-n3nc(-c4ccccc4)c4ccccc4c3=O)c2)CC1 ?
FAS-TE inh: 74*; FXN GAA850 act: -2; SMARCA2 activ: 0; KLK7 zymogen act: 0; FAS-TE inh conf: 9

How did Cc1csc(NC(=O)CN2C(=O)COc3ccc(Cl)cc32)n1 do in these assays?
FAS-TE inh: -3; FXN GAA850 act: 1; SMARCA2 activ: 0; KLK7 zymogen act: 0

How did CC(=O)N1N=C(c2cccc([N+](=O)[O-])c2)OC1c1ccc(Cl)cc1Cl (stereo unspecified) do in these assays?
FAS-TE inh: 53*; FXN GAA850 act: 0; SMARCA2 activ: -1; KLK7 zymogen act: -1; FAS-TE inh conf: 40

How did O=C(COc1cccnc1[N+](=O)[O-])NCc1ccco1 do in these assays?
FAS-TE inh: -6; FXN GAA850 act: 2; SMARCA2 activ: -1; KLK7 zymogen act: 0

What do the screens show for `Cc1nc2c(OCc3ccc(F)cc3)cccn2c1N(C)C(=O)CCC1CCCC1`?
FAS-TE inh: 13; FXN GAA850 act: -1; SMARCA2 activ: -4; KLK7 zymogen act: 0

How did Cc1ccc(S(=O)(=O)N2C[C@H]3[C@H]4C(=O)N(c5ccccc5)C(=O)[C@H]4CC(=O)[C@H]3[C@@H]2c2ccc(Cl)cc2)cc1 do in these assays?
FAS-TE inh: 41; SMARCA2 activ: -1; KLK7 zymogen act: 0

Results for COc1cc2c(cc1OC)C(=O)N1[C@H]3c4cc(C)ccc4OC[C@@H]3[C@H](c3ccccc3)[C@]1(C)C(=O)N2 ?
FAS-TE inh: 64*; FXN GAA850 act: -5; SMARCA2 activ: 5; KLK7 zymogen act: -1; FAS-TE inh conf: 24

What do the screens show for `Cc1cccc(NCCC(=O)c2ccc([N+](=O)[O-])cc2)c1C`?
FAS-TE inh: 20; FXN GAA850 act: -2; SMARCA2 activ: 0; KLK7 zymogen act: 0

What do the screens show for `CSc1ccc(S(=O)(=O)N(CC(=O)NN=C2CCN(C)CC2)c2ccc(C)cc2)cc1`?
FAS-TE inh: -3; FXN GAA850 act: 0; SMARCA2 activ: 2; KLK7 zymogen act: 0

How did CC1CCN(C(=O)COC(=O)c2cc([N+](=O)[O-])ccc2N2CCOCC2)CC1 do in these assays?
FAS-TE inh: 71*; FXN GAA850 act: 2; SMARCA2 activ: 0; KLK7 zymogen act: 0; FAS-TE inh conf: 82*

What do the screens show for `CCOC(=O)c1sc(/N=C/N(C)C)nc1C`?
FAS-TE inh: -3; FXN GAA850 act: 2; SMARCA2 activ: 1; KLK7 zymogen act: 0

How did O=C(O)c1cccc(NC(=O)c2cc(S(=O)(=O)N3CCOCC3)cs2)c1 do in these assays?
FAS-TE inh: -5; FXN GAA850 act: 2; SMARCA2 activ: -2; KLK7 zymogen act: 0

What do the screens show for `COc1ccc(N2C(=O)C3C4c5ccccc5C(C=Nc5ccc(C)cc5C)(c5ccccc54)C3C2=O)cc1` (stereo unspecified)?
FAS-TE inh: 56*; FXN GAA850 act: -4; SMARCA2 activ: 0; KLK7 zymogen act: 1; FAS-TE inh conf: 0

What do the screens show for `Cc1cccc(/C=C2/C(=O)/C(=C/c3ccccc3C)C3CCC2N3C)c1` (stereo unspecified)?
FAS-TE inh: 3; FXN GAA850 act: 1; SMARCA2 activ: 3; KLK7 zymogen act: 0

How did CN(C)S(=O)(=O)c1ccc(N2CCCC2)c(C(=O)Nc2nc(-c3ccc(F)cc3)cs2)c1 do in these assays?
FAS-TE inh: 56*; FXN GAA850 act: 0; SMARCA2 activ: -3; KLK7 zymogen act: 0; FAS-TE inh conf: 24

How did O=[N+]([O-])c1cc(-c2nnc(Nc3ccccc3)c3ccccc23)ccc1N1CCOCC1 do in these assays?
FAS-TE inh: 63*; FXN GAA850 act: 1; SMARCA2 activ: -4; KLK7 zymogen act: 0; FAS-TE inh conf: 15

Results for Cc1c(NC(=O)CSc2nnc(N)s2)c(=O)n(-c2ccccc2)n1C ?
FAS-TE inh: -9; FXN GAA850 act: 1; SMARCA2 activ: -2; KLK7 zymogen act: 0

How did CC(C)c1ccc(NC(=O)C2Cc3c(-c4cccc(F)c4)ccnc3O2)cc1 (stereo unspecified) do in these assays?
FAS-TE inh: 50*; FXN GAA850 act: -6; SMARCA2 activ: -4; KLK7 zymogen act: 1; FAS-TE inh conf: 42

What do the screens show for `CC(=O)Nc1ccc2c(c1)C(=Nc1ccccc1)c1ccccc1-2`?
FAS-TE inh: 10; FXN GAA850 act: 2; SMARCA2 activ: 0; KLK7 zymogen act: 0

How did Cc1ccc(NC(=O)CCN2C(=O)c3cccc4cccc(c34)C2=O)cc1 do in these assays?
FAS-TE inh: -10; FXN GAA850 act: 0; SMARCA2 activ: 3; KLK7 zymogen act: 0

What do the screens show for `Cc1cccc(C(=O)OCC(=O)NC(=O)c2ccccc2)c1O`?
FAS-TE inh: -4; FXN GAA850 act: 2; SMARCA2 activ: -2; KLK7 zymogen act: 0

What do the screens show for `Cc1ccc(CNC(=O)CCNS(=O)(=O)c2cccs2)cc1`?
FAS-TE inh: -7; FXN GAA850 act: -2; SMARCA2 activ: 0; KLK7 zymogen act: 0

Bioassay records: PubChem, several laboratories
